# Test results taken from PubChem BioAssay (NCATS).
# Unmarked numbers belong to inactive results. Activity calls are given as the source filed them. The call rests on the fitted dose curve; in most records, active means well fitted curve in the direction sought with a large enough effect; inconclusive means small, poorly fitted or top-dose-only effect, or another doubt; inactive means no such curve, though single readings can be large or run the other way.
# Test: qHTS for compounds that reverse cellular toxicity of Amyloid beta (A-beta) peptide in yeast: LOPAC Validation Assay (AID 720559)
# Conditions: yeast expressing A-beta; Potency: rescue of growth toxicity; series mostly up to 46.1 µM; growth rescue, positive = activation: at the top concentration
# Source text: The A-beta peptide is produced by the processing of the amyloid precursor protein (APP) by two proteases, beta and gamma secretases. […] A-beta42 is regarded as the most amyloidogenic form due to its hydrophobicity; however, precisely how A-beta42 induces neurotoxicity is unclear. To understand further this biology and its potential therapeutic implications for human neurodegenerative disease, a quantitative high-throughput screen for compounds that reverse the cellular toxicity of the A-beta peptide was developed.
# A yeast based screen was used because it recapitulates the salient feature of protein mis-folding disorder accurately. This cell-based phenotypic screen provides a significant, unbiased advantage by letting the compounds and models inform us which proteins or pathways are most relevant. The ideal chemical candidates would therefore have activity in both our primary yeast and secondary neuronal toxicity assays, as well as in mouse models. They will be valuable tools for dissecting diverse protein homeostasis pathologies and could potentially become the focus for future pre-clinical development. For this […] assay, inhibition of A-beta rescues the toxic effect in the yeast cell, resulting in increase of signals.
# NIH Chemical Genomics Center [NCGC]
# NIH Molecular Libraries Probe Centers Network [MLPCN]
# Assay Submitter (PI): Susan Lindquist, Whitehead Institute, Massachusetts Institute of Technology
# [1] Vassar R,et al (1999). Beta-secretase cleavage of Alzheimer's amyloid precursor protein by the transmembrane aspartic protease BACE. Science. 286: 735-741.
# [2] Yan R, et al (1999). Membrane-anchored aspartyl protease with Alzheimer's disease beta-secretase activity. Nature.
# Two and a half microliter / well of yeast growth medium were dispensed in a 1536 assay plate. Compounds were pinned using the Kalypsys robotic system followed by addition of 2.5 uL / well yeast solution. The assay plates were incubated at 30 C. After 48 hr, the absorbance signal at 600 nm was obtained using the PerkinElmer ViewLux plate reader to assess yeast growth. The data was normalized to the positive control of an equimolar mixture of ferric chloride (FeCl3) and clioquinol and to the negative control DMSO.
SMILES,"growth rescue, positive = activation",Potency
CC(C)NC[C@H](O)COc1cccc2[nH]ccc12,-3.83%,
CNc1ncnc2c1ncn2[C@@H]1O[C@H](CO)[C@@H](O)[C@H]1O,2.79%,
CN1[C@@H](CC(=O)c2ccccc2)CCC[C@H]1C[C@H](O)c1ccccc1,-5.87%,
NCC1OC(O[C@H]2[C@H](O)[C@@H](OC3C(O)C(N)CC(N)C3OC3OC(CO)C(O)C(O)C3N)O[C@@H]2CO)C(N)C(O)C1O (stereo not given in full),-7.82%,
O=C1C(SCCO)=C(SCCO)C(=O)c2ccccc21,-7.86%,
CCCCCCCCCCCCCCCCCC(=O)NCC(COP(=O)([O-])OCC[N+](C)(C)C)OCC (stereo not given),-59.9%,
CCNC(=O)[C@H]1O[C@@H](n2cnc3c(N)nc(NCCc4ccc(CCC(=O)O)cc4)nc32)[C@H](O)[C@@H]1O,0.697%,
NC[C@@H]1O[C@H](C23CC4CC(CC(C4)C2)C3)Cc2c1ccc(O)c2O,-2.71%,
N#C/C(=C\c1ccc(O)c(O)c1)C(=O)NCc1ccccc1,-3.01%,
CCCCCCCCc1ccc(-c2ccc(C(=O)O)cc2)cc1,-2.08%,
CC(C)ON([C@@H](C(=O)NO)C(C)C)S(=O)(=O)c1ccc(-c2ccccc2)cc1,-7.81%,
Cc1nc2sccn2c(=O)c1CCN1CCC(=C(c2ccccc2)c2ccc(F)cc2)CC1,-4.31%,
CCCn1c(=O)c2[nH]c(-c3ccc(OCC(=O)NCCN)cc3)nc2n(CCC)c1=O,-2.57%,
COc1ccccc1CNCCCCCCNCCCCCCCCNCCCCCCNCc1ccccc1OC,-0.969%,
C=CC(N)CCC(=O)O (stereo not given),-6.76%,
O=P(O)(O)C(Cl)(Cl)P(=O)(O)O,-3.88%,
CCCC1(C)C(C#N)(C#N)C1(C#N)C#N,-2.33%,
Cn1cc(C2=C(c3ccc(Cl)cc3Cl)C(=O)NC2=O)c2ccccc21,-7.81%,
CC(C)NC[C@@H](O)c1ccc(O)c(O)c1,-3.47%,
NCCCCCCCCCCN,-3.8%,

SMILES,"growth rescue, positive = activation",Potency
CCC1C(=O)OCC1Cc1cncn1C (stereo not given),,inactive
CCCCCCCCCCCCCCCC(=O)NCC(COP(=O)([O-])OCC[N+](C)(C)C)OCC (stereo not given),-47.3%,
CCCCCCCC/C=C\CCCCCCCC(=O)NCCO,-5.81%,
OC[C@H]1O[C@@H](n2cnc3c(Nc4ccccc4)ncnc32)[C@H](O)[C@@H]1O,-2.1%,
NCCSSCCN,1.57%,
NS(=O)(=O)C#Cc1ccccc1,-29.5%,
Nc1nc(Cl)nc2c1ncn2[C@@H]1O[C@H](COP(=O)(O)OP(=O)(O)OP(=O)(O)O)[C@@H](O)[C@H]1O,,18.4 µM (active)
COc1cc(SC)ccc1C(=O)N1CCC(Cc2ccccc2)CC1,5.7%,
N#C/C(=C\c1ccc(-c2cc(Cl)ccc2Cl)o1)C(=O)Nc1cccc2ncccc12,-2.66%,
CC(=O)/C=C1\C(=O)N(C)c2ccccc21,-62.1%,
O=C(Nc1ccccc1)c1cc([N+](=O)[O-])ccc1Cl,-2.31%,
N[C@@H](CC(=O)O)C(=O)O,-2.53%,
CCCCCCCCCCCCCCCCCCNC(=O)OCC(COP(=O)([O-])OCC[n+]1ccsc1)OC (stereo not given),-2.68%,
CO/S(=N\S(=O)(=O)c1ccc(Cl)cc1)c1ccc([N+](=O)[O-])cc1 (stereo not given),7.88%,
C=CC(C)=C[C@@]1(C)SC(=O)C(C)=C1O,-3.3%,
O=C(O)c1cc(=O)c2ccccc2[nH]1,-0.362%,
O=C(O)/C=C/C(O)c1ccc(Cl)cc1 (stereo not given),-7.23%,
CCCCCCCCCCCCCCCCCC(=O)OC(CC(=O)O)C[N+](C)(C)C (stereo not given),-60.5%,
Cc1ccc(S(=O)(=O)/C=C/C#N)cc1,-61.4%,
CCN(CC)c1ncnc2c1ncn2[C@@H]1O[C@H](COP(=O)(O)OP(=O)(O)C(Br)(Br)P(=O)(O)O)[C@@H](O)[C@H]1O,-2.74%,
